{"source": "the supplement of paper PMC8728848", "binders": {"B1": {"name": "OGAN (protein)", "chain": "MVQKESQATLEERESELSSNPAASAGASLEPPAAPAPGEDNPAGAGGAAVAGAAGGARRFLCGVVEGFYGRPWVMEQRKELFRRLQKWELNTYLYAPKDDYKHRMFWREMYSVEEAEQLMTLISAAREYEIEFIYAISPGLDITFSNPKEVSTLKRKLDQVSQFGCRSFALLFNDIDHNMCAADKEVFSSFAHAQVSITNEIYQYLGEPETFLFCPTEYCGTFCYPNVSQSPYLRTVGEKLLPGIEVLWTGPKVVSKEIPVESIEEVSKIIKRAPVIWDNIHANDYDQKRLFLGPYKGRSTELIPRLKGVLTNPNCEFEANYVAIHTLATWYKSNMNGVRKDVVMTDSEDSTVSIQIKLENEGSDEDIETDVLYSPQMALKLALTEWLQEFGVPHQY"}}, "assay_in_all_cases": "glycan array binding signal (z-score within array); higher = stronger binding", "settings_in_all_cases": "glycan notation: IUPAC condensed, linker removed", "key": {"Gal3S6S(b1-4)GlcNAc": {"target": "Gal3S6S(b1-4)GlcNAc", "outline": "(§1)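 Columns mapping to the same glycan were averaged after glycan names were converted to IUPAC-condensed notation. The data come from 3228 arrays in the Consortium for Functional Glycomics database, limited to those with an available protein sequence. Binding is reported as a within-array Z-score averaged across arrays of one protein sequence and across linkers.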"}, "[1]": {"target": "Glc(a1-4)Glc(a1-4)Glc(a1-4)Glc", "outline": "as §1"}, "[2]": {"target": "GlcA3S(b1-3)Gal(b1-4)GlcNAc(b1-2)Man", "outline": "as §1"}, "[3]": {"target": "GlcNAc(a1-3)Gal(b1-4)GlcNAc", "outline": "as §1"}, "[4]": {"target": "GlcNAc(a1-4)Gal(b1-4)GlcNAc(b1-3)Gal(b1-4)GlcNAc(b1-3)Gal(b1-4)GlcNAc", "outline": "as §1"}, "[5]": {"target": "GlcNAc(a1-4)Gal(b1-4)GlcNAc(b1-3)Gal(b1-4)[Fuc(a1-3)]GlcNAc(b1-3)Gal(b1-4)[Fuc(a1-3)]GlcNAc", "outline": "as §1"}, "[6]": {"target": "GlcNAc(b1-2)Man(a1-3)[GlcNAc(b1-4)][GlcNAc(b1-2)Man(a1-6)]Man(b1-4)GlcNAc(b1-4)[Fuc(a1-6)]GlcNAc", "outline": "as §1"}, "[7]": {"target": "GlcNAc(b1-3)Gal(b1-3)GalNAc", "outline": "as §1"}, "[8]": {"target": "GlcNAc(b1-3)Gal(b1-4)GlcNAc", "outline": "as §1"}, "[9]": {"target": "GlcNAc(b1-3)Gal(b1-4)GlcNAc(b1-2)Man(a1-3)[GlcNAc(b1-3)Gal(b1-4)GlcNAc(b1-2)Man(a1-6)]Man(b1-4)GlcNAc(b1-4)GlcNAc", "outline": "as §1"}, "[10]": {"target": "GlcNAc(b1-3)Gal(b1-4)GlcNAc(b1-3)Gal(b1-4)GlcNAc", "outline": "as §1"}, "[11]": {"target": "GlcNAc(b1-3)Gal(b1-4)GlcNAc(b1-3)Gal(b1-4)GlcNAc(b1-3)Gal(b1-4)GlcNAc(b1-3)Gal(b1-4)GlcNAc(b1-2)[GlcNAc(b1-3)Gal(b1-4)GlcNAc(b1-3)Gal(b1-4)GlcNAc(b1-3)Gal(b1-4)GlcNAc(b1-3)Gal(b1-4)GlcNAc(b1-6)]Man(a1-6)[GlcNAc(b1-3)Gal(b1-4)GlcNAc(b1-3)Gal(b1-4)GlcNAc(b1-3)Gal(b1-4)GlcNAc(b1-3)Gal(b1-4)GlcNAc(b1-2)Man(a1-3)]Man(b1-4)GlcNAc(b1-4)[Fuc(a1-6)]GlcNAc", "outline": "as §1"}, "[12]": {"target": "GlcNAc(b1-3)Gal(b1-4)GlcNAc(b1-6)[GlcNAc(b1-3)Gal(b1-3)]GalNAc", "outline": "as §1"}, "[13]": {"target": "GlcNAc(b1-3)[GlcNAc(b1-4)][GlcNAc(b1-6)]GlcNAc", "outline": "as §1"}, "Kdn(a2-3)Gal(b1-4)Glc": {"target": "Kdn(a2-3)Gal(b1-4)Glc", "outline": "as §1"}, "Man(a1-2)Man(a1-3)Man": {"target": "Man(a1-2)Man(a1-3)Man", "outline": "as §1"}, "[14]": {"target": "Man(a1-2)Man(a1-3)[Man(a1-2)Man(a1-6)]Man(a1-6)[Man(a1-2)Man(a1-2)Man(a1-3)]Man(b1-4)GlcNAc(b1-4)GlcNAc", "outline": "as §1"}, "MurNAc(b1-4)GlcNAc": {"target": "MurNAc(b1-4)GlcNAc", "outline": "as §1"}, "[15]": {"target": "Neu5Ac(a2-3)Gal(b1-3)GalNAc(b1-3)Gal(a1-4)Gal(b1-4)Glc", "outline": "as §1"}, "[16]": {"target": "Neu5Ac(a2-3)Gal(b1-3)GalNAc(b1-4)[Neu5Ac(a2-8)Neu5Ac(a2-3)]Gal(b1-4)Glc", "outline": "as §1"}, "[17]": {"target": "Neu5Ac(a2-3)Gal(b1-4)GlcNAc(b1-2)Man(a1-3)[Neu5Ac(a2-6)Gal(b1-4)GlcNAc(b1-2)Man(a1-6)]Man(b1-4)GlcNAc(b1-4)GlcNAc", "outline": "as §1"}, "[18]": {"target": "Neu5Ac(a2-3)Gal(b1-4)GlcNAc(b1-3)GalNAc", "outline": "as §1"}, "[19]": {"target": "Neu5Ac(a2-3)Gal(b1-4)[Fuc(a1-3)]GlcNAc(b1-3)Gal", "outline": "as §1"}, "[20]": {"target": "Neu5Ac(a2-6)Gal(b1-4)GlcNAc(b1-2)Man(a1-3)[Gal(b1-4)GlcNAc(b1-2)Man(a1-6)]Man(b1-4)GlcNAc(b1-4)GlcNAc", "outline": "as §1"}, "[21]": {"target": "Neu5Ac(a2-6)Gal(b1-4)GlcNAc(b1-2)Man(a1-3)[GlcNAc(b1-4)][Neu5Ac(a2-6)Gal(b1-4)GlcNAc(b1-2)Man(a1-6)]Man(b1-4)GlcNAc(b1-4)GlcNAc", "outline": "as §1"}, "[22]": {"target": "Neu5Ac(a2-6)Gal(b1-4)GlcNAc(b1-3)Gal(b1-4)GlcNAc(b1-3)Gal(b1-4)GlcNAc(b1-2)Man(a1-3)[Neu5Ac(a2-6)Gal(b1-4)GlcNAc(b1-3)Gal(b1-4)GlcNAc(b1-3)Gal(b1-4)GlcNAc(b1-2)Man(a1-6)]GalNAc", "outline": "as §1"}, "[23]": {"target": "Neu5Ac(a2-6)Gal(b1-4)GlcNAc6S", "outline": "as §1"}, "[24]": {"target": "Neu5Ac(a2-8)Neu5Ac(a2-3)[Gal(b1-3)GalNAc(b1-4)]Gal(b1-4)Glc", "outline": "as §1"}, "[25]": {"target": "Neu5Gc(a2-6)Gal(b1-4)GlcNAc", "outline": "as §1"}, "[26]": {"target": "Neu5Gc(b2-6)Gal(b1-4)GlcNAc", "outline": "as §1"}}, "note": "Many of the other results were omitted from the sample, so the strongest signals are more common in it than they were.", "data": [{"binder": "B1", "values": [{"measurement": "glycan array binding signal (z-score)", "setting": "Gal3S6S(b1-4)GlcNAc", "result": -0.035}, {"measurement": "glycan array binding signal (z-score)", "setting": "[1]", "result": 0.06}, {"measurement": "glycan array binding signal (z-score)", "setting": "[2]", "result": -0.022}, {"measurement": "glycan array binding signal (z-score)", "setting": "[3]", "result": -0.068}, {"measurement": "glycan array binding signal (z-score)", "setting": "[4]", "result": -0.058}, {"measurement": "glycan array binding signal (z-score)", "setting": "[5]", "result": -0.057}, {"measurement": "glycan array binding signal (z-score)", "setting": "[6]", "result": -0.074}, {"measurement": "glycan array binding signal (z-score)", "setting": "[7]", "result": -0.035}, {"measurement": "glycan array binding signal (z-score)", "setting": "[8]", "result": -0.063}, {"measurement": "glycan array binding signal (z-score)", "setting": "[9]", "result": -0.058}, {"measurement": "glycan array binding signal (z-score)", "setting": "[10]", "result": -0.055}, {"measurement": "glycan array binding signal (z-score)", "setting": "[11]", "result": 0.044}, {"measurement": "glycan array binding signal (z-score)", "setting": "[12]", "result": -0.052}, {"measurement": "glycan array binding signal (z-score)", "setting": "[13]", "result": -0.047}, {"measurement": "glycan array binding signal (z-score)", "setting": "Kdn(a2-3)Gal(b1-4)Glc", "result": -0.059}, {"measurement": "glycan array binding signal (z-score)", "setting": "Man(a1-2)Man(a1-3)Man", "result": -0.01}, {"measurement": "glycan array binding signal (z-score)", "setting": "[14]", "result": -0.036}, {"measurement": "glycan array binding signal (z-score)", "setting": "MurNAc(b1-4)GlcNAc", "result": -0.024}, {"measurement": "glycan array binding signal (z-score)", "setting": "[15]", "result": -0.065}, {"measurement": "glycan array binding signal (z-score)", "setting": "[16]", "result": -0.051}, {"measurement": "glycan array binding signal (z-score)", "setting": "[17]", "result": -0.048}, {"measurement": "glycan array binding signal (z-score)", "setting": "[18]", "result": -0.082}, {"measurement": "glycan array binding signal (z-score)", "setting": "[19]", "result": -0.094}, {"measurement": "glycan array binding signal (z-score)", "setting": "[20]", "result": -0.055}, {"measurement": "glycan array binding signal (z-score)", "setting": "[21]", "result": -0.034}, {"measurement": "glycan array binding signal (z-score)", "setting": "[22]", "result": 0.039}, {"measurement": "glycan array binding signal (z-score)", "setting": "[23]", "result": -0.052}, {"measurement": "glycan array binding signal (z-score)", "setting": "[24]", "result": -0.052}, {"measurement": "glycan array binding signal (z-score)", "setting": "[25]", "result": -0.071}, {"measurement": "glycan array binding signal (z-score)", "setting": "[26]", "result": -0.021}]}]}
